# Assay results reported in PubChem BioAssay (NCI).
# The panel holds about 83,000 compounds, 20% with a hit somewhere; the sample as a whole holds those more often.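 Plates (96-well) were seeded with cells, treated with compound at one concentration, and incubated for 48 hours before percent growth was determined.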 A number with no mark means an inactive call. Calls of active or inactive are those of the source. Rule for the calls: active = growth percent below 10; inactive = the rest.
# Key:
# Assay in all cases: NCI-60 one-dose screen, 48 h (100 = growth as untreated, 0 = no growth, -100 = all killed)
# NCI-H23 lung = conditions: 10 µM unless noted
# NCI-H226 lung = conditions: 10 µM unless noted
# NCI-H322M lung = conditions: 10 µM unless noted
# HOP-62 NSCLC = conditions: 10 µM unless noted
# NCI-H460 lung = conditions: 10 µM unless noted
# HOP-92 NSCLC = conditions: 10 µM unless noted
# NCI-H522 lung = conditions: 10 µM unless noted
# A549/ATCC NSCLC = conditions: 10 µM unless noted
# 786-0 renal = conditions: 10 µM unless noted
# COLO 205 colon = conditions: 10 µM unless noted
# DU-145 prostate = conditions: 10 µM unless noted
# K-562 leukemia = conditions: 10 µM unless noted
# MALME-3M melanoma = conditions: 10 µM unless noted
# MDA-MB-231 breast = conditions: 10 µM unless noted
# SF-268 CNS = conditions: 10 µM unless noted
# SF-295 CNS = conditions: 10 µM unless noted
# SF-539 CNS = conditions: 10 µM unless noted
# UACC-257 melanoma = conditions: 10 µM
# M14 melanoma = conditions: 10 µM unless noted
SMILES,growth (NCI-H23 lung),growth (NCI-H226 lung),growth (NCI-H322M lung),growth (HOP-62 NSCLC),growth (NCI-H460 lung),growth (HOP-92 NSCLC),growth (NCI-H522 lung),growth (A549/ATCC NSCLC),growth (786-0 renal),growth (COLO 205 colon),growth (DU-145 prostate),growth (K-562 leukemia),growth (MALME-3M melanoma),growth (MDA-MB-231 breast),growth (SF-268 CNS),growth (SF-295 CNS),growth (SF-539 CNS),growth (UACC-257 melanoma),growth (M14 melanoma)
COc1cc(C2C=C(C)N=C3SC=CN32)cc(OC)c1OC (stereo not drawn),108%,103%,105%,106%,105%,91.6%,97.2%,107%,113%,113%,112%,123%,104%,100%,104%,108%,116%,102%,107%
COc1cc2oc(-c3cccc(NC(=O)Nc4ccc5c(c4)OCO5)c3)cc(=O)c2c(OC)c1OC,64.5%,87.6%,79.4%,63.2%,37.7%,17.2%,41.5%,61%,65.1%,75.8%,65.4%,41.9%,75.7%,61.3%,75.6%,60%,81.8%,,-9.91% (active)
Cc1cc(Nc2nc(C(=O)Nc3ccccc3)nc3ccccc23)n[nH]1,77.5%,67.1%,56.5%,60%,37.6%,51.2%,59%,62.4%,56.2%,76%,66.2%,48.7%,61.5%,85.4%,71%,53.9%,78.7%,83%,50.9%
CC[C@H](C)[C@@H]1NC(=O)[C@H]([C@@H](C)O)NC(=O)C(Cc2ccccc2)NC(=O)[C@@H]2CCCN2C(=O)C(C(C)C)NC(=O)C(Cc2ccccc2)NC(=O)CNC(=O)[C@@H]2CCCN2C1=O (stereo partly drawn),82.5%,65.8%,85.3%,76%,55.7%,-18.4% (active),55.5%,56.6%,39.9%,79.7%,83.6%,20.9%,64%,26.4%,72.8%,74.2%,83.2%,60.7%,
FC(F)(F)c1cccc(-n2nnc3cnc(Nc4ccc(N5CCCCC5)cc4)nc32)c1,66.5%,92.4%,90.7%,98.1%,12.6%,110%,2.95% (active),20.9%,25.3%,77.2%,57.6%,67.3%,41.6%,58.7%,55.5%,93.6%,90.7%,63.4%,
COc1cc(CCn2nnc3c(NCCCCO)ncnc32)cc(OC)c1,94.5%,99.3%,99.3%,113%,105%,83.8%,111%,101%,105%,109%,104%,116%,111%,120%,105%,105%,111%,103%,90.3%
CC(=O)Nc1nc(C(=O)N2N=C(C)/C(=C/c3cccs3)C2=O)cs1,107%,101%,95.4%,99.1%,107%,99.1%,86.6%,101%,102%,104%,99.4%,102%,86%,111%,107%,106%,103%,91.7%,101%
COc1cc(-c2n[nH]nc2-c2ccc3c(c2)OCCO3)cc(OC)c1OC,22.8%,75.7%,51.4%,8.87% (active),2.69% (active),24.3%,-44.5% (active),16.5%,20.9%,-85.7% (active),10%,8.96% (active),69.7%,33.3%,15.9%,2.6% (active),-35.9% (active),61.7%,16.5%
COc1ccc(-c2nnc(COc3ccc(NC(=O)Nc4ccc(Cl)c(C(F)(F)F)c4)cc3F)o2)cc1,-20.2% (active),33.5%,33%,36.4%,-25.4% (active),-13.4% (active),-54.6% (active),11.1%,24.7%,-7.23% (active),13.2%,16.9%,-1.11% (active),-8.46% (active),20.5%,-3.88% (active),0.516% (active),30.3%,
COc1ccc(/C=C2\Oc3cc(OCCN4CCCC4)ccc3C2=O)c(OC)c1,88.5%,97.8%,101%,84.3%,93.9%,79.7%,104%,99.4%,88.2%,92.8%,90.8%,2.26% (active),102%,88.7%,95.1%,100%,87.4%,,98.9%
O=C(Nc1cc(C(F)(F)F)cc(C(F)(F)F)c1)Nc1ccc(OCc2nnc(-c3ccc(Cl)cc3)o2)c(F)c1,-5.96% (active),6.03% (active),19.3%,10.3%,6.63% (active),-11.9% (active),-22.8% (active),10.5%,15.1%,-84.7% (active),23.8%,16.1%,-3.82% (active),-17% (active),25.6%,8.71% (active),10.5%,2.65% (active),18.6%
NC(=O)c1c(NC(=O)c2ccc(OCC3CCCO3)cc2)sc2c1CCCC2 (stereo not drawn),100%,83.8%,99.8%,108%,106%,66.9%,87.3%,35.5%,95.5%,111%,105%,134%,82.4%,96.6%,109%,93.8%,100%,,
CC(=O)Nc1nc(C(=O)N2N=C(C)/C(=C/c3ccccc3)C2=O)cs1,108%,107%,102%,99.8%,106%,108%,85.4%,101%,105%,103%,111%,98.4%,96.8%,113%,105%,108%,97.2%,104%,95.2%
COc1cc(CCn2nnc3c(Nc4ccc(N5CCOCC5)cc4)ncnc32)cc(OC)c1,95.1%,90.7%,111%,104%,98.4%,47.3%,88.5%,98.1%,107%,94.9%,99.3%,44.4%,100%,91.9%,99.7%,100%,87.5%,102%,85.5%
Nc1c(C(=O)Nc2cccc([N+](=O)[O-])c2)sc2nc3c(cc12)C(O)CCC3 (stereo not drawn),67.6%,80.8%,78.2%,55.1%,28.2%,72.1%,28.3%,39.2%,68.7%,40.8%,71.4%,17.6%,65.8%,65.5%,60.5%,57.4%,37%,66.8%,
CC(C)(C)c1cn2cccc(C(=O)N3CCN(CC(=O)Nc4ccc(Cl)cc4C(=O)c4ccccc4Cl)CC3)c2n1,60.6%,71.6%,94.6%,84.7%,49.8%,-30% (active),54.9%,27.6%,55.3%,54.2%,73.3%,33.5%,86.4%,73.5%,85.8%,-5.34% (active),51.4%,,
Cc1cc(Nc2nc(-c3ccncc3)nc3ccccc23)n[nH]1,80.2%,79.1%,75.7%,95.1%,66.1%,54.9%,58.7%,41.9%,48.2%,31.7%,79.7%,38.1%,88.8%,84.1%,70.1%,69.9%,59.5%,90%,65.7%
